An excerpt weighted towards active compounds, which were near 5.3% of everything screened.
Coupling enz = inhibits coupling enzyme system, counter-screen for aldolase hits. coupling enzyme system counterscreen, AmpLite Red fluorescence. activity change, negative = inhibition, % at 58.2 µM, hits read low. hit rate 0.67% among 290,000. AID 2472; in the data active means activity change below about -30%
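First, compound is pin-transferred into glyceraldehyde-3-phosphate coupling-enzyme reagent at 57.5 uM final and held 10 min at RT. Next, substrate, coupling system and AmpLite Red are added. After 20 min RT, fluorescence (525/598 nm) is read.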
JMJD2E inh = inhibitors of human JMJD2E histone demethylase. B2RXH2. JMJD2E catalytic domain, FDH-coupled NADH fluorescence (FDH is formaldehyde dehydrogenase). Potency, µM (doses to about 57.1 µM), for the others: at the highest dose activity change, negative = inhibition, actives largely listed as inhibitors. hit rate 1.6% among 230,000. AID 2147; active means well fitted inhibition curve with a large enough effect, not every such curve was filed as active; inconclusive means small, poorly fitted or top-dose-only effect, or another doubt; inactive means no such curve, though single readings can be large or run the other way;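 further: potency means the concentration at half of the fitted maximal effect; 0% = wells with enzyme and -100% = buffer wells without enzyme; nearly all actives have a fitted effect of over 50% in size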
Target sequence (B2RXH2 1-337 limits assumed): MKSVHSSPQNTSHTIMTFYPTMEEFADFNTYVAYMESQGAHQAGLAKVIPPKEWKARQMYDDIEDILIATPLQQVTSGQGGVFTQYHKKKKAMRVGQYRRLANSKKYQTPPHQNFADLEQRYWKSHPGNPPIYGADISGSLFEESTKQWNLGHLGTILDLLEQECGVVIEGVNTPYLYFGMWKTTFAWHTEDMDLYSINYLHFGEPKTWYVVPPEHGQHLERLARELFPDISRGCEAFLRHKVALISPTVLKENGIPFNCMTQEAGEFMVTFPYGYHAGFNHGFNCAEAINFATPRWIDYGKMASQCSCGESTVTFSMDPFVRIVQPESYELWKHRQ
Tau FP inhib = tau fibrillization inhibition (FP); AID 1468; K18 P301L tau heparin fibrillization, Alexa594 FP, 6 h; P10636; Potency, µM (highest dose often 57.7 µM), inactives show at the highest dose activity, negative = inhibition, hits mostly inhibitors; hit rate 0.39% among 280,000; further: potency means the concentration at half of the fitted maximal effect; nearly all actives have a fitted effect of over 55% in size
Target sequence (P10636 561-689 P618L limits assumed): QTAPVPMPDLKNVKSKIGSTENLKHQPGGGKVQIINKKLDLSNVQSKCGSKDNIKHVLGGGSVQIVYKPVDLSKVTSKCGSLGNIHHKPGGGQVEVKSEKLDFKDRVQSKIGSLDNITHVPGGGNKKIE
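Recombinant K18 P301L […], labeled with Alexa 594 at 0.24 uM over 15 uM unlabeled; heparin inducer 20 uM final; 37 C, 6 hr; FP endpoint.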
Tau ThT inhib = tau fibrillization inhibition (ThT binding); AID 1460; Potency, µM (doses to about 57.4 µM), for inactives: at the highest dose activity, negative = inhibition, actives largely listed as inhibitors; hit rate 2.1% among 270,000; recombinant tau K18 P301L, heparin-induced fibrillization, ThT fluorescence; further: potency means the concentration at half of the fitted maximal effect; nearly all actives have a fitted effect of over 55% in size
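Heparin-induced (20 uM) aggregation of recombinant human K18 P301L tau, 15 uM unlabeled with 0.24 uM labeled, pH 7 acetate buffer, 6 hr at 37 C with compound. Fibrils quantified by 30 uM ThT fluorescence after 1 hr ambient incubation.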
Tau fluor counter = counter-screen for tau fibril formation inhibitors; tau K18 P301L Alexa594 fluorescence, heparin fibrillization; Potency, µM (doses to about 57.7 µM), for inactives: top-dose activity change, negative = decrease; hit rate 0.93% among 280,000; further: potency means the concentration at half of the fitted maximal effect; nearly all actives have a fitted effect of over 55% in size
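Human tau K18 P301L (15 uM unlabeled, 0.24 uM Alexa 594-labeled) in 100 mM sodium acetate pH 7 with 20 uM heparin, 6 hr at 37 C. ThT 30 uM added, 1 hr ambient; Alexa 594 FP and total fluorescence read at 555/632 nm.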
Sfp PPTase inh = Sfp phosphopantetheinyl transferase inhibition. Biochemical Sfp PPTase activity, qHTS. hit rate 3.5% among 310,000. Q9F4F7. Potency, µM, without a hit: largest response in the series, negative = inhibition, usual class: inhibitors;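 further: the enzyme is Sfp with the accession as filed and its product quenches rhodamine fluorescence; potency means the concentration at half of the fitted maximal effect; 0% = enzyme reaction without inhibitor and -100% = no enzyme wells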
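Fluorescence-quenching assay: 15 nM Sfp-PPTase preincubated 15 min at room temperature with compound, then 5 uM rhodamine-CoA and 12.5 uM BHQ-2-labelled YbbR peptide added. Fluorescence (ex 525/em 598 nm) read at start and after 30 min; difference gives rate.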
Starred values were filed as active, the others as inactive; ? = inconclusive; nt = not tested or not shown; ! = not active in a repeat; [ ] = dose if it differs, or a comment. Unless noted, the call rests on the fitted dose curve; in most records, active means well fitted curve in the direction sought with a large enough effect; inconclusive means small, poorly fitted or top-dose-only effect, or another doubt; inactive means no such curve, though single readings can be large; an effect the other way counts as inactive or inconclusive. Unless noted, on the % scale 0 is the no-effect control and ±100 the full control effect.

SMILES	Coupling enz	JMJD2E inh	Tau FP inhib	Tau ThT inhib	Tau fluor counter	Sfp PPTase inh
O=c1c2oc3ccccc3c2n(Cc2ccccc2F)c(=O)n1Cc1ccccc1	nt	nt	4%	9%	1%	nt
CC1=NN(c2ccccc2)C(=O)/C1=C\C=C1\N(C)c2ccccc2C1(C)C	-5	1%	1%	1.6µM*	?	-7%
Cc1cccc(NC(=O)c2c(NC(=O)c3cccs3)sc3c2CCC(C)C3)c1 (stereo unspecified)	nt	nt	-5%	-4%	-16%	nt
COc1cccc(C2C3=C(N=c4s/c(=C\c5ccc(OCC(=O)O)cc5)c(=O)n42)c2ccccc2CC3)c1 (stereo unspecified)	-2	-6%	-14%	22µM*	-13%	56µM*
C=CC[C@@H]1C=C[C@H](O/N=C2\c3cc(OC)ccc3O[C@H](c3cccc(OC)c3)[C@H]2O)[C@H](CO)O1	0	nt	-7%[11.6 µM]	-5%[11.5 µM]	-9%[11.6 µM]	-4%
Cc1cc(C)c2nc(N3CCCC(C(=O)NCc4ccccc4F)C3)sc2c1 (stereo unspecified)	nt	nt	-4%	-4%	-14%	nt
O=c1oc(-c2ccc([N+](=O)[O-])cc2)nc2ccccc12	0	-4%	4%	?	-21%	15%
O=c1[nH]c(-c2ccccn2)cc2ccccc12	-2	?	-8%	2%	7%	14%
COc1ccc(-n2nc([N+](=O)[O-])c(=NCc3cccnc3)n2O)cc1	-1	8%	6%	?	-8%	5%
COCC1=C2c3ccccc3[C@H](C[N+](=O)[O-])C(C(=O)OC)(C(=O)OC)C[C@@H]2n2c(=O)n(-c3ccccc3)c(=O)n2C1	0	6%	?	-12%	-27%	1%
CC(C)(C)OC(=O)NCCCC1=CC2=CC(=O)C(C)(OC(=O)CCc3ccccc3)C(=O)C2=CO1 (stereo unspecified)	-2	-23%	?	-11%	-6%	0%
COc1ccccc1Nc1c2c(nc3ccc(NC(=O)c4ccc(OC)c(OC)c4)cc13)CCCC2	nt	nt	-17%	25µM*	?	nt
Nc1c(C(=O)N2CCCC2)sc2nc3c(cc12)CCCCCC3	-1	?	4%	-15%	-17%	56µM*
N#C/C(=C/c1cc(Cl)c(O)c(Cl)c1)C(=O)N1CCCCC1	17	nt	nt	nt	nt	3%
S=c1[nH]nc(COc2ccccc2)n1/N=C/C=C/c1ccco1	-1	?	?	?	?	56µM*
CCc1cc(=O)oc2cc(C)c(CN3CCCCC3)c(O)c12	0	?	0%	-15%	3%	-18%
O=C1NC(c2ccc(Br)cc2)Nc2sc3c(c21)CCC3 (stereo unspecified)	-4	-23%	?	?	-22%	40µM*
CC(=O)Nc1ccc(N=Cc2c(O)c(C(=O)Nc3ccccc3)cc3ccccc23)cc1	-13	4%	?	13µM*	-26%	-30%
Brc1ccc(/C=N/Nc2ccccc2)cc1	-1	-13%	11%	?	20µM*[quencher]	-4%
CCC1=C2CC[C@H]3C(=O)N(CC(=O)OC)C(=O)[C@H]3[C@H]2[C@@]2(C)C(=O)N(CC3CC3)C(=O)N2C1=O	1	-19%	-4%	-15%	-16%	50µM*
Cc1ccc2nc(N(CCCN(C)C)C(=O)c3ccc(Br)s3)sc2c1	1	?	?	3%	?	-1%
c1ccc2c(N3CCNCC3)nc(-c3ccoc3)nc2c1	2	2%	-8%	?	-3%	2%
CN1/C(=N\O)c2cccc3cccc1c23	-47*	?	-13%	?	-27%	-24%
COc1ccc(OC)c(NC(=O)CSc2ccc(-c3ccco3)nn2)c1	nt	nt	nt	nt	nt	14µM*
O=C(Nc1cccc(NC(=O)c2cccs2)c1)c1ccc([N+](=O)[O-])o1	2	-11%	14%	nt	32µM*[quencher]	2%
SMILES	Coupling enz	JMJD2E inh	Tau FP inhib	Tau ThT inhib	Tau fluor counter	Sfp PPTase inh
O=[N+]([O-])c1ccc(NCCCN2CCOCC2)c([N+](=O)[O-])c1	1	-14%	-18%	?	-11%	-3%
Cc1ccc(Oc2cc(NC(=O)CCCn3nc([N+](=O)[O-])cc3C)cc([N+](=O)[O-])c2)cc1	-1	5%	3%	-7%	10µM*[quencher]	9%
CC1Cc2ccccc2N1C(=S)NC(=O)c1ccco1 (stereo unspecified)	-7	4%	0%	-15%	-6%	40µM*
CCOC(=O)c1nn(-c2ccccc2)c(C(=O)OCC)c1N	3	?	3%	-4%	1%	16%
COCCSc1ccccc1C(=O)N1CCOCC1	-1	-3%	-5%	-9%	-2%	79µM*
CC(=O)c1nnn(-c2cccc([N+](=O)[O-])c2)c1C	-38*	0%	-3%	-4%	-3%	8%
Cc1ccc(C)c(N2CCN(c3nc4ccccc4n4nnnc34)CC2)c1	nt	nt	11%	?	?	nt
CC(=O)N1CCc2c(sc(NC(=O)C3CC3)c2-c2nc3ccccc3s2)C1	-12	?	-13%	?	-12%	45µM*
CCN(CCn1cccn1)C(=O)CC1C(=O)NCCN1Cc1ccc(F)c(F)c1 (stereo unspecified)	-4	-16%	-4%	-13%	-13%	9%
COc1ccc(-c2nc(-c3ccccc3)c(-c3ccc(O)cc3)[nH]2)cc1	nt	nt	?	?	14µM*[quencher]	nt
COc1ccc(NC(C)=[N+](C)CCNS(=O)(=O)c2ccc(Cl)cc2)cc1	nt	nt	nt	nt	nt	71µM*
Oc1ccc(Nc2nc(-c3ccc(O)cc3)cs2)cc1	3	-21%	2%	6.3µM*	14µM*[quencher]	6%
CCOCCc1nn2c(=O)cc(COC(=O)c3cccc(C)c3)nc2s1	nt	nt	5%	-15%	-2%	nt
OC(CNCCc1ccc(C(F)(F)F)cc1)COc1ccc2ccccc2c1 (stereo unspecified)	-5	8%	-2%	?	-29%	18µM*
S=c1[nH]nc(-c2cc(-c3ccco3)[nH]n2)n1-c1cccc2ccccc12	-5	-6%	-3%	-13%	-16%	10µM*
CCCCn1c(=O)[nH]c(=O)c2c1nc(-c1ccncc1)n2CCOC	0	?	3%	1%	2%	11%
CCn1c(SCC(=O)c2ccc(CNC(C)=O)o2)nnc1-c1cccs1	-1	3%	3%	-6%	2%	50µM*
CCOCCCNC(=O)/C(C#N)=C/c1cc(C)c(O)c(C)c1	-2	-1%	5%	-10%	3%	13%
O=c1c2ccccc2nc(N2CCN(c3cccc(Cl)c3)CC2)n1-c1ccccc1	nt	nt	-5%	-14%	-18%	nt
Fc1ccc(-c2nnc3sc(C4COc5ccccc5O4)nn23)cc1 (stereo unspecified)	0	-5%	-2%	?	-12%	-8%

Screening results deposited in PubChem BioAssay by National Center for Advancing Translational Sciences (NCATS).
